Results published in PubChem BioAssay (Tox21).
Records with an inconclusive call do not appear. Entries that show only a call come without a potency. Calls of active or inactive are those of the source. The call rests on the fitted dose curve; in most records, active means well fitted cell-killing curve with a large enough effect in the repeat runs; inconclusive means weak or mixed curves, or effect the other way; inactive means flat fitted curve, though single readings scatter.

Test: cAMP Responsive Elements (CRE) small molecule antagonists, cell-based qHTS assay: qHTS cell viability counter screen (AID 2060913); further: nearly all actives have a fitted effect of over 40% in size
Conditions: CRE-bla HEK293T viability, CellTiter-Glo luminescence, 5 h; series mostly up to 92.4 µM
How it was run: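 CRE-bla HEK293T cells (2,000/well, 18 h) given compound plus NKH477 0.25 uM final for 3 h at 37C; viability counter-screen by CellTiter-Glo luminescence in same wells after 30 min.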
Potency means the concentration at half of the fitted maximal effect.

| Compound | Potency | viability change, negative = cytotoxic |
| --- | --- | --- |
| CC(=O)N(CC(O)CO)c1c(I)c(C(=O)NCC(O)CO)c(I)c(C(=O)NCC(O)CO)c1I (stereo not given) | inactive | – |
| COc1c2occc2cc2ccc(=O)oc12 | inactive | – |
| O=C(CCCN1CCN(c2ccc(F)cc2)CC1)NC1c2ccccc2CSc2ccccc21 (stereo not given) | inactive | – |
| C=CC(=O)OCC1CC2CC1C1CCC(COC(=O)C=C)C21 (stereo not given) | inactive | – |
| C=CCN(CC=C)CC=C | inactive | – |
| Cc1cc(=O)oc2cc(N(C)C)ccc12 | inactive | – |
| CC(=O)OC(C)C[N+](C)(C)C (stereo not given) | inactive | – |
| O=C(O)CCc1nc2ccccc2[nH]1 | inactive | – |
| NC(=O)NC1N=C([O][Al])NC1=O (stereo not given) | inactive | – |
| COC(=O)[C@H]1[C@H]2C[C@@H]3c4[nH]c5cc(OC)ccc5c4CCN3C[C@H]2C[C@@H](OC(=O)/C=C/c2ccc(O)c(OC)c2)[C@@H]1OC | inactive | – |
| Cc1oc(=O)oc1COC(=O)[C@@H]1N2C(=O)[C@@H](NC(=O)[C@H](N)c3ccccc3)[C@H]2SC1(C)C | inactive | – |
| NC(=O)C1CO1 (stereo not given) | inactive | – |
| CC(C)(O)c1ccccc1 | inactive | – |
| CC/C=C\CCOC(=O)c1ccccc1 | inactive | – |
| CCCCC(CC)CNC(=O)CC(C)OC(=O)CCC(=O)O (stereo not given) | inactive | – |
| CCc1ccc(C(=O)C(C)CN2CCCCC2)cc1 (stereo not given) | inactive | – |
| CC(C)(C)OC(=O)c1ccccc1C(=O)O | inactive | – |
| COCCOCCOCCOC | inactive | – |
| CCOC(=O)O[C@]1(C(=O)OCCl)CC[C@H]2[C@@H]3CCC4=CC(=O)C=C[C@]4(C)[C@H]3[C@@H](O)C[C@@]21C | inactive | – |
| CCCOC(=O)c1c(Cl)c(Cl)c(Cl)c(Cl)c1C(=O)OCCC | inactive | – |

| Compound | Potency | viability change, negative = cytotoxic |
| --- | --- | --- |
| COc1ccc(CCN2CCC(Nc3nc4ccccc4n3Cc3ccc(F)cc3)CC2)cc1 | 35.1 µM (active) | – |
| CC[C@H](C)[C@H](N)C(=O)O | inactive | – |
| COC(=O)[C@@H](N)Cc1ccc(O)c(O)c1 | inactive | – |
| CC(=O)Oc1c(C)c(C)c2c(c1C)CC[C@@](C)(CCC[C@H](C)CCC[C@H](C)CCCC(C)C)O2 | inactive | – |
| CCOCCO | inactive | – |
| CC1CCC(=O)C1=O (stereo not given) | inactive | – |
| S=C([S-])NCCNC(=S)[S-].[Mn+2] | inactive | – |
| CCCCCCCCCC(C)C=O (stereo not given) | inactive | – |
| C=C(C)C(=O)OCCC(C)OC(=O)C(=C)C (stereo not given) | inactive | – |
| CC(=O)c1ccc(O)cc1 | inactive | – |
| O=C(O)c1cccnc1Nc1cccc(C(F)(F)F)c1 | inactive | – |
| CCCCCCCC1CCCC1=O (stereo not given) | inactive | – |
| COc1c(C)c2c(c(O)c1C/C=C(\C)CCC(=O)O)C(=O)OC2 | inactive | – |
| NCCCNCCSP(=O)(O)O | – | -1.42% [at 8.39 µM] (inactive) |
| CCCCCC[C@@H](O)C/C=C\CCCCCCCC(=O)OCC(O)CO (stereo not given in full) | inactive | – |
| COC(=O)c1cccnc1 | inactive | – |
| CCCCNc1ccccc1 | inactive | – |
| CC(C)Cc1ccc(C(C)C(=O)O)cc1 (stereo not given) | inactive | – |
| CCO[Si](CC(C)C)(OCC)OCC | inactive | – |
| CC(C(=O)O)c1ccc(CC2CCCC2=O)cc1 (stereo not given) | inactive | – |
